Efflux pump inh = inhibitors of Candida efflux pumps in yeast, primary screen, S. cerevisiae, Nile Red, multiplex. AID 485275, 2010. S. cerevisiae Candida pump triplex. actives 0.44% (n = 330,000). inhibition, % at 10 µM;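 active = plate passing quality check with inhibition over a set limit, or well fluorescence over plate mean plus 4 SD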;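 also: Nile Red retained in pooled yeast measured as flow cytometry median fluorescence; higher means more Nile Red kept so more efflux inhibition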
Mot1-301 SUMO = yeast Mot1-301 growth rescue at high temperature, primary screen, SUMOylation pathway inhibitor project, S. cerevisiae, ATP luminescence, 38.5C; S. cerevisiae Mot1-301 growth rescue; percent above DMSO median, 100 means doubled; growth rescue, % at 18.8 µM; actives 1% (n = 320,000); AID 2716, 2010;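 active = every valid replicate shows activation above 250% relative to neutral control wells; inactive = the rest, any valid replicate at or below 250%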
V-ATPase pHluor = regulators of yeast V-ATPase proton pumping, primary screen, pHLuorin cytosolic pH fluorescence | S. cerevisiae | response, % at 10 µM | actives 0.37% (n = 350,000) | AID 504577, 2011; in the data active = response mostly above about 7.3%, no sharp cut-off; inactive = mostly below about 5.4%; also: actives read high
AI-2 QS modul = Vibrio harveyi AI-2 quorum sensing modulators, primary screen, JMH597 strain, luminescence/OD600 ratio; activity change, % at 7.5 µM; actives 0.4% (n = 300,000); Vibrio harveyi JMH597 AI-2 luminescence/OD600 ratio, 9 h; hits give low values; strain lacks LuxN and CqsS sensors; 0 = neutral-control median; in the data active = activity change below about -75%, passing the limit was not always enough;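 also: luminescence divided by OD600 gain over 9 h not by final OD600 alone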
ATG4B inhibitor = ATG4B protease inhibitors, primary screen, biochemical, fluorescence, uHTS; Cysteine protease ATG4B (Homo sapiens), Q9Y4P1; ATG4B cleavage of LC3-PLA2, NBD-HPC fluorescence, 1 h; inhibition, % at 8.33 µM; actives 0.51% (n = 340,000); AID 504462, 2011; in the data active = inhibition above about 40%
Target sequence (Q9Y4P1 whole entry, looked up): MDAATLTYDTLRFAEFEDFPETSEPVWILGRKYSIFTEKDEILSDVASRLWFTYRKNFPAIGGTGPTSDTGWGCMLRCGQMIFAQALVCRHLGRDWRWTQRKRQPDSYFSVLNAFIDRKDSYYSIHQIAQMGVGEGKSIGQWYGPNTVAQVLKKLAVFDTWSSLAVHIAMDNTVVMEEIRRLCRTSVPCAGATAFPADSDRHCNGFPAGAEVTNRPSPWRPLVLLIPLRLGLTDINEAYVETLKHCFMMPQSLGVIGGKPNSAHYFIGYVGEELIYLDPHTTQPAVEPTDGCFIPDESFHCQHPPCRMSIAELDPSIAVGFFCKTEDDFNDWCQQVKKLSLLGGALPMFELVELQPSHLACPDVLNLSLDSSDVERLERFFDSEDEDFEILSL
ATG4B conf = ATG4B protease inhibitors, retest, confirmation, biochemical, fluorescence, single concentration | shares compounds with ATG4B inhibitor | ATG4B protease fluorescent substrate cleavage assay | inhibition, % at 8.33 µM | actives 92% (n = 320); in the data active = inhibition above about 39%
PLA2 counter = PLA2 enzyme inhibition, counter-screen for ATG4B inhibitor project, biochemical, single concentration, uHTS hits | shares compounds with ATG4B inhibitor | purified PLA2, NBD-C6-HPC fluorescence, 45 min | inhibition, % at 8.33 µM | actives 66% (n = 1,600) | AID 588402, 2011; in the data active = inhibition above about 50%
Target sequence (P04054 whole entry, looked up): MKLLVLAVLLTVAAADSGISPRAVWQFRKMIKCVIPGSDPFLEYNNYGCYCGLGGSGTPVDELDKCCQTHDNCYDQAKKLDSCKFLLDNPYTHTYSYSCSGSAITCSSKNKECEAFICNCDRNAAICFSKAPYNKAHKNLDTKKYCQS
Each line names hits and unclear results; the compound was inactive in the other large screens (follow-up assays come after a bar, where shown). Shown are actives, neighbours in structure and some others; about 2.5% of the full set was active somewhere.

Cc1ccc(C)n1-n1c(C)nc2sc3c(c2c1=O)CCCCC3	none (no result: Mot1-301 SUMO)
O=C(NCCc1ccccc1)C(=O)N/N=C/c1ccc2c(c1)OCO2	none
COc1ccc(S(=O)(=O)N2CCCCCC2)cc1C(=O)OCC(=O)NC1CCS(=O)(=O)C1 (configuration not stated)	none (no result: AI-2 QS modul)
COc1ccccc1CNC(=O)c1ccccc1OC	none
Cc1ccc(S(=O)(=O)Nc2cc3c4c(c2)CCC(=O)N4CCC3)cc1	none
O=C(OCC(=O)N1CCN(c2ccccc2)CC1)c1ccc(Cl)cc1[N+](=O)[O-]	none
Cc1cccc(C)c1OCc1cc(C(=O)N2CCCCCCC2)no1	ATG4B inhibitor 40 | PLA2 counter 50
Cc1cccc(NC(=O)COC(=O)CC2CCCC2)c1C	none (no result: Efflux pump inh, Mot1-301 SUMO, AI-2 QS modul)
CC(=O)N(C(C)=O)N1C(=O)/C(=C/c2ccc(Cl)cc2)SC1=S	ATG4B inhibitor 67.8 | PLA2 counter 57.2
O=C(/C=C/c1ccccc1O)c1ccc(Cl)cc1	ATG4B inhibitor 69.1 | PLA2 counter 87.8
O=C1OCCC1Sc1nnnn1-c1ccccc1 (configuration not stated)	none
CCN(CC)c1ccc(C(=C2C=CC(=[N+](CC)CC)C=C2)c2ccc(N(CC)CC)cc2)cc1	ATG4B inhibitor 58 (no result: Efflux pump inh, Mot1-301 SUMO, AI-2 QS modul) | PLA2 counter 52
CC1CCc2c(sc(Nc3nc4c(F)cccc4s3)c2C(N)=O)C1 (configuration not stated)	ATG4B inhibitor 40.9 | PLA2 counter inactive
Cc1c(C(=O)Nc2ccccc2[N+](=O)[O-])csc1-c1ccccc1	ATG4B inhibitor 59.2 | PLA2 counter inactive
C#CCOCCOCCOCCNc1nc(N2CCN(C(=O)CCCCCCCCCCNC(=O)[C@H](CCCCN)n3cc(CCO)nn3)CC2)nc(N2CCN(C(=O)CCCCCCCCCCNC(=O)[C@H](CCCCN)n3cc(C[C@@H](C)CC)nn3)CC2)n1	ATG4B inhibitor 75.4 (no result: V-ATPase pHluor, AI-2 QS modul) | ATG4B conf inactive | PLA2 counter inactive
Cc1cccc(N2C(=O)CN(Cc3cccs3)C2=S)c1	ATG4B inhibitor 52 | PLA2 counter 74
COc1ccccc1CNc1cc(CSc2ccc(Cl)cc2)nc(C)n1	none
C[C@H]1CN([C@@H](C)CO)C(=O)c2cc(NC(=O)NC3CCCCC3)ccc2O[C@H]1CN(C)C(=O)Nc1ccc(C(F)(F)F)cc1	ATG4B inhibitor 62 (no result: AI-2 QS modul) | PLA2 counter 74
COCCNS(=O)(=O)c1cc(C(=O)O)ccc1OC	none
O=C(NCC1CCCO1)c1ccccc1NS(=O)(=O)c1ccc(Br)s1 (configuration not stated)	none (no result: Efflux pump inh, Mot1-301 SUMO, AI-2 QS modul)
Cc1cc(S(=O)(=O)N2CCN(c3c(C)cccc3C)CC2)ccc1F	ATG4B inhibitor 49 | PLA2 counter 52
Fc1ccc(NC(=S)Nc2ccc(F)c(Cl)c2)cc1Cl	ATG4B inhibitor 72 | PLA2 counter 76
O=C(OCC(=O)N1CCN(C(=O)c2ccco2)CC1)c1ccc(Cl)cc1	none (no result: AI-2 QS modul)
Cc1ccc(-c2ccc(/C=N/n3cnnc3)o2)cc1Cl	none
Cc1cc(-c2nnc(SCC(=O)Nc3ccc(C)c(C)c3)n2N)n[nH]1	none
CCn1c(N2CCN(S(=O)(=O)c3ccc(Cl)cc3)CC2)nc2ccccc21	ATG4B inhibitor 59.9 | PLA2 counter 67.3
Cc1ccc(-c2cc(=O)c3cc(C)ccc3[nH]2)cc1	ATG4B inhibitor 72 (no result: Efflux pump inh) | PLA2 counter inactive
Cc1ccc(NC(=O)COC(=O)c2ccc(F)cc2Cl)c(Br)c1	none
O=C(CN(c1cccc(C(F)(F)F)c1)S(=O)(=O)c1ccc(Cl)c([N+](=O)[O-])c1)NCc1ccccc1Cl	ATG4B inhibitor 54 | PLA2 counter 53
C[C@@H]1CN([C@H](C)CO)C(=O)c2c(c3ccccc3n2C)-c2ccccc2CO[C@H]1CN(C)Cc1ccc(Oc2ccccc2)cc1	none (no result: Efflux pump inh, Mot1-301 SUMO, AI-2 QS modul, ATG4B inhibitor)
CSCCC(NC(=O)c1cccc(C)c1)C(=O)Nc1sccc1C(N)=O (configuration not stated)	none
Cc1ccc(Oc2cc(NC(=O)CCCn3nc([N+](=O)[O-])c(Cl)c3C)cc([N+](=O)[O-])c2)cc1	ATG4B inhibitor 88.7 | PLA2 counter 91.5
Cn1c(N)c(C(=O)COC(=O)CC(NC(N)=O)c2ccc(Cl)cc2)c(=O)n(C)c1=O (configuration not stated)	none (no result: Efflux pump inh, Mot1-301 SUMO, AI-2 QS modul)
FC(F)Oc1ccc(NC(=S)NCc2nc3ccccc3[nH]2)cc1	none
N#CCC(=O)Nc1ccc(C(=O)NCc2cccc(Cl)c2)cc1	ATG4B inhibitor 52.8 | PLA2 counter 71.2
O=C(COC(=O)c1ccccc1Nc1ccccc1)NCc1ccccc1Cl	ATG4B inhibitor 49 | PLA2 counter inactive
Cc1cc(=O)c2ccccc2n1CC(=O)NCc1ccccc1	none
COC(=O)c1cc(S(=O)(=O)N2CCOCC2)c(Cl)cc1N1CCOCC1	none
CCc1nc(N2CCN(C(=O)c3ccco3)CC2)c2c3c(sc2n1)CCCC3	ATG4B inhibitor 78 | PLA2 counter 86
Cc1ccnc(NC(=O)CCCc2c[nH]c3ccccc23)c1	none
Cc1noc(C)c1CSCC(=O)Nc1nc2c(F)cc(F)cc2s1	none (no result: AI-2 QS modul)
CCc1nc(N2CCC(C)CC2)c2oc3ccccc3c2n1	ATG4B inhibitor 57 | PLA2 counter 68
CCOc1c(Br)cc(C(N)=O)cc1OCc1ccccc1	ATG4B inhibitor 78.7 | PLA2 counter 80.1
Cn1c(=O)[nH]c2c(c1=O)CCO2	none (no result: Efflux pump inh, Mot1-301 SUMO, AI-2 QS modul)
Cc1cccc(C)c1NC(=O)CCCSc1nc2ccccc2s1	ATG4B inhibitor 47 | PLA2 counter inactive
O=C1NC(=S)S/C1=C\c1cc(Cl)cc(Cl)c1O	ATG4B inhibitor 62.1 (no result: Efflux pump inh, Mot1-301 SUMO, AI-2 QS modul) | ATG4B conf 39.8 | PLA2 counter inactive
O=C(/C=C/N1CCOCC1)c1cc2ccccc2o1	ATG4B inhibitor 65 | PLA2 counter inactive
O=C(Nc1ccccc1N1CCCCC1)c1ccc([N+](=O)[O-])o1	none (no result: Efflux pump inh, Mot1-301 SUMO, AI-2 QS modul)
CCN(CC)C(=S)Nc1ccc([N+](=O)[O-])cc1	ATG4B inhibitor 58 | PLA2 counter inactive
O=C(Nc1ccccc1-c1ccccc1)NC1CC2CCCC(C1)N2Cc1ccc(F)cc1 (configuration not stated)	ATG4B inhibitor 72.2 | PLA2 counter 66.1
Cc1ccc(-c2cc(C(=O)O)c3sc(N4CCCCC4)nc3n2)cc1	ATG4B inhibitor 40 | PLA2 counter inactive
N=C1SC(c2ccccc2)C(=O)N1c1ncc(Cc2ccccc2)s1 (configuration not stated)	ATG4B inhibitor 56 | PLA2 counter inactive

Screens deposited in PubChem BioAssay by several laboratories.
